Test results taken from the supplement of paper PMC4022240.
± gives the standard deviation.

What was measured:
Assay in all cases: peptide microarray binding signal (635 nm), min-max normalized on array (fraction of array maximum); higher = stronger binding
Settings in all cases: peptide region: H2B 7-19
[1] = target: T1, HaloTag-ATRX ADD domain (163-292)
T1 chain: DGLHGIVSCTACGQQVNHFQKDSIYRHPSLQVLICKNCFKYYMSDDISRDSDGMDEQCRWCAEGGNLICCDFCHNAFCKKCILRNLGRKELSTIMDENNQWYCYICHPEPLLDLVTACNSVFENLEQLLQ
Procedure: (§1)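 Histone 13-mer peptides were synthesized as cellulose conjugates with a C-terminal 20-atom PEG linker and printed in triplicate on nitrocellulose. The sequence given is the unmodified backbone; PTMs (Kme1/2/3, Kac, Sph/Tph, Rme/Rme2a/Rme2s, Rcit) are listed in the label and the 'peptide modifications' condition. Slides were probed at 4 °C for 1 h with biotin-labelled (HQ)5-HaloTag reader fusions (ATRX-ADD, ING2-PHD) then streptavidin-Alexa647, or with rabbit histone antibodies then anti-rabbit Alexa647. The mean 635 nm signal of the triplicate spots was scaled 0-1 between the lowest and highest values on each array.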

[2] = target: HaloTag-ING2 PHD (mouse Ing2 200-280)
Procedure: as §1

[3] = target: anti-H3K4me3 antibody ab8580
Procedure: as §1

[4] = target: anti-H3K9me3 antibody ab8898
Procedure: as §1

[5] = peptide modifications: H2BK12ac H2BS14ph H2BK15ac, binder concentration: 1:2,000 dilution
[6] = peptide modifications: H2BK12ac H2BS14ph H2BK15ac, binder concentration: 1:10,000 dilution
[7] = peptide modifications: H2BK11ac H2BK15ac, binder concentration: 1:2,000 dilution
[8] = peptide modifications: H2BK11ac H2BK15ac, binder concentration: 1:10,000 dilution
[9] = peptide modifications: H2BK12ac H2BS14ph H2BK15ac H2BK16ac, binder concentration: 1:2,000 dilution
[10] = peptide modifications: H2BK12ac H2BS14ph H2BK15ac H2BK16ac, binder concentration: 1:10,000 dilution
[11] = peptide modifications: H2BS14ph, binder concentration: 1:2,000 dilution
[12] = peptide modifications: H2BS14ph, binder concentration: 1:10,000 dilution
[13] = peptide modifications: H2BK11ac H2BS14ph H2BK15ac H2BK16ac, binder concentration: 1:2,000 dilution
[14] = peptide modifications: H2BK11ac H2BS14ph H2BK15ac H2BK16ac, binder concentration: 1:10,000 dilution
[15] = peptide modifications: H2BK12ac H2BK15ac, binder concentration: 1:2,000 dilution
[16] = peptide modifications: H2BK12ac H2BK15ac, binder concentration: 1:10,000 dilution
[17] = peptide modifications: H2BK11ac H2BK12ac, binder concentration: 1:2,000 dilution
[18] = peptide modifications: H2BK11ac H2BK12ac, binder concentration: 1:10,000 dilution
[19] = peptide modifications: H2BK16ac, binder concentration: 1:2,000 dilution
[20] = peptide modifications: H2BK16ac, binder concentration: 1:10,000 dilution
[21] = peptide modifications: H2BK11ac H2BS14ph H2BK15ac, binder concentration: 1:2,000 dilution
[22] = peptide modifications: H2BK11ac H2BS14ph H2BK15ac, binder concentration: 1:10,000 dilution
[23] = peptide modifications: H2BK11ac H2BK15ac H2BK16ac, binder concentration: 1:2,000 dilution
[24] = peptide modifications: H2BK11ac H2BK15ac H2BK16ac, binder concentration: 1:10,000 dilution

Binder: APAPKKGSKKAVT [H2B 7-19 A P A P K Kac G Sph Kac K A V T]
- peptide microarray binding signal ([1]; peptide modifications: H2BK12ac H2BS14ph H2BK15ac, binder concentration: 50 nM): 0.00266 ± 0.00014
- peptide microarray binding signal ([1]; peptide modifications: H2BK12ac H2BS14ph H2BK15ac, binder concentration: 500 nM): 0.00105 ± 0.00012
- peptide microarray binding signal ([2]; peptide modifications: H2BK12ac H2BS14ph H2BK15ac, binder concentration: 10 nM): 0.00221 ± 5.8e-05
- peptide microarray binding signal ([2]; peptide modifications: H2BK12ac H2BS14ph H2BK15ac, binder concentration: 100 nM): 0.00241 ± 8e-05
- peptide microarray binding signal [3, 5]: 7.55e-05 ± 1.7e-06
- peptide microarray binding signal [3, 6]: 0.000571 ± 1.1e-05
- peptide microarray binding signal [4, 5]: 0.000362 ± 1.3e-05
- peptide microarray binding signal [4, 6]: 0.00075 ± 2.1e-05

Binder: APAPKKGSKKAVT [H2B 7-19 A P A P Kac K G S Kac K A V T]
- peptide microarray binding signal ([1]; peptide modifications: H2BK11ac H2BK15ac, binder concentration: 50 nM): 0.00295 ± 3.3e-05
- peptide microarray binding signal ([1]; peptide modifications: H2BK11ac H2BK15ac, binder concentration: 500 nM): 0.00457 ± 5.4e-05
- peptide microarray binding signal ([2]; peptide modifications: H2BK11ac H2BK15ac, binder concentration: 10 nM): 0.00686 ± 0.00014
- peptide microarray binding signal ([2]; peptide modifications: H2BK11ac H2BK15ac, binder concentration: 100 nM): 0.0056 ± 0.00049
- peptide microarray binding signal [3, 7]: 0.00319 ± 0.0012
- peptide microarray binding signal [3, 8]: 0.000913 ± 2.8e-05
- peptide microarray binding signal [4, 7]: 0.00104 ± 1.4e-05
- peptide microarray binding signal [4, 8]: 0.0015 ± 4.4e-05

Binder: APAPKKGSKKAVT [H2B 7-19 A P A P K Kac G Sph Kac Kac A V T]
- peptide microarray binding signal ([1]; peptide modifications: H2BK12ac H2BS14ph H2BK15ac H2BK16ac, binder concentration: 50 nM): 0.00257 ± 9.2e-05
- peptide microarray binding signal ([1]; peptide modifications: H2BK12ac H2BS14ph H2BK15ac H2BK16ac, binder concentration: 500 nM): 0.00224 ± 5e-05
- peptide microarray binding signal ([2]; peptide modifications: H2BK12ac H2BS14ph H2BK15ac H2BK16ac, binder concentration: 10 nM): 0.005013 ± 2.5e-05
- peptide microarray binding signal ([2]; peptide modifications: H2BK12ac H2BS14ph H2BK15ac H2BK16ac, binder concentration: 100 nM): 0.00213 ± 9.1e-05
- peptide microarray binding signal [3, 9]: 0.000793 ± 0.00015
- peptide microarray binding signal [3, 10]: 0.000799 ± 8.3e-06
- peptide microarray binding signal [4, 9]: 0.000423 ± 8.2e-06
- peptide microarray binding signal [4, 10]: 0.0011 ± 4e-05

Binder: APAPKKGSKKAVT [H2B 7-19 A P A P K K G Sph K K A V T]
- peptide microarray binding signal ([1]; peptide modifications: H2BS14ph, binder concentration: 50 nM): 0.00226 ± 0.00011
- peptide microarray binding signal ([1]; peptide modifications: H2BS14ph, binder concentration: 500 nM): 0.00381 ± 2.8e-05
- peptide microarray binding signal ([2]; peptide modifications: H2BS14ph, binder concentration: 10 nM): 0.00263 ± 3.9e-05
- peptide microarray binding signal ([2]; peptide modifications: H2BS14ph, binder concentration: 100 nM): 0.00163 ± 1.7e-05
- peptide microarray binding signal [3, 11]: 0.000302 ± 3.1e-06
- peptide microarray binding signal [3, 12]: 0.000799 ± 1.7e-05
- peptide microarray binding signal [4, 11]: 0.000438 ± 3.5e-05
- peptide microarray binding signal [4, 12]: 0.00075 ± 4e-05

Binder: APAPKKGSKKAVT [H2B 7-19 A P A P Kac K G Sph Kac Kac A V T]
- peptide microarray binding signal ([1]; peptide modifications: H2BK11ac H2BS14ph H2BK15ac H2BK16ac, binder concentration: 50 nM): 0.00323 ± 0.00013
- peptide microarray binding signal ([1]; peptide modifications: H2BK11ac H2BS14ph H2BK15ac H2BK16ac, binder concentration: 500 nM): 0.00167 ± 0.00033
- peptide microarray binding signal ([2]; peptide modifications: H2BK11ac H2BS14ph H2BK15ac H2BK16ac, binder concentration: 10 nM): 0.00388 ± 8.9e-05
- peptide microarray binding signal ([2]; peptide modifications: H2BK11ac H2BS14ph H2BK15ac H2BK16ac, binder concentration: 100 nM): 0.00269 ± 0.00017
- peptide microarray binding signal [3, 13]: 0.000245 ± 1e-05
- peptide microarray binding signal [3, 14]: 0.0012 ± 4.3e-05
- peptide microarray binding signal [4, 13]: 0.000529 ± 1.3e-05
- peptide microarray binding signal [4, 14]: 0.000865 ± 1.8e-05

Binder: APAPKKGSKKAVT [H2B 7-19 A P A P K Kac G S Kac K A V T]
- peptide microarray binding signal ([1]; peptide modifications: H2BK12ac H2BK15ac, binder concentration: 50 nM): 0.00342 ± 5.6e-05
- peptide microarray binding signal ([1]; peptide modifications: H2BK12ac H2BK15ac, binder concentration: 500 nM): 0.00938 ± 0.0002
- peptide microarray binding signal ([2]; peptide modifications: H2BK12ac H2BK15ac, binder concentration: 10 nM): 0.00609 ± 0.00019
- peptide microarray binding signal ([2]; peptide modifications: H2BK12ac H2BK15ac, binder concentration: 100 nM): 0.00503 ± 0.00011
- peptide microarray binding signal [3, 15]: 0.00285 ± 0.0017
- peptide microarray binding signal [3, 16]: 0.0012 ± 3.2e-05
- peptide microarray binding signal [4, 15]: 0.000966 ± 7.9e-05
- peptide microarray binding signal [4, 16]: 0.000923 ± 9.6e-06

Binder: APAPKKGSKKAVT [H2B 7-19 A P A P Kac Kac G S K K A V T]
- peptide microarray binding signal ([1]; peptide modifications: H2BK11ac H2BK12ac, binder concentration: 50 nM): 0.00411 ± 0.00015
- peptide microarray binding signal ([1]; peptide modifications: H2BK11ac H2BK12ac, binder concentration: 500 nM): 0.0031 ± 0.001
- peptide microarray binding signal ([2]; peptide modifications: H2BK11ac H2BK12ac, binder concentration: 10 nM): 0.00603 ± 0.00082
- peptide microarray binding signal ([2]; peptide modifications: H2BK11ac H2BK12ac, binder concentration: 100 nM): 0.00822 ± 0.001
- peptide microarray binding signal [3, 17]: 0.000245 ± 2.6e-06
- peptide microarray binding signal [3, 18]: 0.000913 ± 1.6e-05
- peptide microarray binding signal [4, 17]: 0.000906 ± 4.5e-05
- peptide microarray binding signal [4, 18]: 0.00127 ± 1.3e-05

Binder: APAPKKGSKKAVT [H2B 7-19 A P A P K K G S K Kac A V T]
- peptide microarray binding signal ([1]; peptide modifications: H2BK16ac, binder concentration: 50 nM): 0.00392 ± 4.6e-05
- peptide microarray binding signal ([1]; peptide modifications: H2BK16ac, binder concentration: 500 nM): 0.0109 ± 0.00096
- peptide microarray binding signal ([2]; peptide modifications: H2BK16ac, binder concentration: 10 nM): 0.0037 ± 0.00013
- peptide microarray binding signal ([2]; peptide modifications: H2BK16ac, binder concentration: 100 nM): 0.00617 ± 0.00026
- peptide microarray binding signal [3, 19]: 0.00417 ± 0.00052
- peptide microarray binding signal [3, 20]: 0.00097 ± 9.9e-06
- peptide microarray binding signal [4, 19]: 0.000966 ± 4.4e-05
- peptide microarray binding signal [4, 20]: 0.00144 ± 7.5e-05

Binder: APAPKKGSKKAVT [H2B 7-19 A P A P Kac K G Sph Kac K A V T]
- peptide microarray binding signal ([1]; peptide modifications: H2BK11ac H2BS14ph H2BK15ac, binder concentration: 50 nM): 0.00176 ± 7.1e-05
- peptide microarray binding signal ([1]; peptide modifications: H2BK11ac H2BS14ph H2BK15ac, binder concentration: 500 nM): 0.00238 ± 7.9e-05
- peptide microarray binding signal ([2]; peptide modifications: H2BK11ac H2BS14ph H2BK15ac, binder concentration: 10 nM): 0.00286 ± 8.4e-05
- peptide microarray binding signal ([2]; peptide modifications: H2BK11ac H2BS14ph H2BK15ac, binder concentration: 100 nM): 0.00149 ± 3.1e-05
- peptide microarray binding signal [3, 21]: 0.00157 ± 4.2e-05
- peptide microarray binding signal [3, 22]: 0.000742 ± 1.3e-05
- peptide microarray binding signal [4, 21]: 0.000393 ± 1e-05
- peptide microarray binding signal [4, 22]: 0.000692 ± 7.3e-06

Binder: APAPKKGSKKAVT [H2B 7-19 A P A P Kac K G S Kac Kac A V T]
- peptide microarray binding signal ([1]; peptide modifications: H2BK11ac H2BK15ac H2BK16ac, binder concentration: 50 nM): 0.005642 ± 4e-05
- peptide microarray binding signal ([1]; peptide modifications: H2BK11ac H2BK15ac H2BK16ac, binder concentration: 500 nM): 0.0203 ± 0.002
- peptide microarray binding signal ([2]; peptide modifications: H2BK11ac H2BK15ac H2BK16ac, binder concentration: 10 nM): 0.00776 ± 0.00056
- peptide microarray binding signal ([2]; peptide modifications: H2BK11ac H2BK15ac H2BK16ac, binder concentration: 100 nM): 0.0162 ± 0.0017
- peptide microarray binding signal [3, 23]: 0.0139 ± 0.0047
- peptide microarray binding signal [3, 24]: 0.00245 ± 0.0001
- peptide microarray binding signal [4, 23]: 0.00378 ± 0.00028
- peptide microarray binding signal [4, 24]: 0.00254 ± 0.0001
